# Test results published in the supplement of paper PMC6992640.
# ± gives the standard deviation of the averaged measurements.
# Assays:
# Assay in all cases: cell viability (% of vehicle); higher = less cytotoxic
# Settings in all cases: 10 µM; 72 h
# HCI01 = test system: HCI01 (cells of a triple-negative basal-like breast cancer xenograft)
# HCI03 = test system: HCI03 (cells of an ER-positive luminal breast cancer xenograft)
# HCI09 = test system: HCI09 (cells of a triple-negative luminal androgen receptor type breast cancer xenograft)
# HCI11 = test system: HCI11 (cells of an ER-positive luminal breast cancer xenograft)
# HCI13 = test system: HCI13 (cells of an ER-positive luminal breast cancer xenograft)
# HCI16 = test system: HCI16 (cells of a triple-negative basal-like breast cancer xenograft)
# UCD52 = test system: UCD52 (cells of a triple-negative basal-like breast cancer xenograft)
# WHIM2 = test system: WHIM2 (cells of a triple-negative basal-like breast cancer xenograft)
# WHIM30 = test system: WHIM30 (cells of a triple-negative basal-like breast cancer xenograft)
# 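Also: PDX cells carrying CMV promoter-driven luciferase, viability read as total photon flux per second by IVIS imaging following D-luciferin, vehicle control 0.1% DMSO.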
SMILES,cell viability (HCI01),cell viability (HCI03),cell viability (HCI09),cell viability (HCI11),cell viability (HCI13),cell viability (HCI16),cell viability (UCD52),cell viability (WHIM2),cell viability (WHIM30)
CCCc1cc(C(N)=S)ccn1 [Protionamide],90.1 ± 32,117,97.5 ± 3,89.2,117 ± 10,112,100.1 ± 0.95,84 ± 27,112 ± 7.7
CCOc1nc2cccc(C(=O)O)c2n1Cc1ccc(-c2ccccc2-c2nn[nH]n2)cc1 [Candesartan],98 ± 5.4,122,93.6 ± 2.2,101,127.9 ± 1.2,109,82.15 ± 0.28,85.9 ± 7.9,112 ± 23
NC(CO)(CO)CO.O=C(c1ccccc1)c1ccc2n1CCC2C(=O)O (stereo not given) [Ketorolac tromethamine salt],123 ± 15,174,146 ± 70,102,122 ± 26,131,145.6 ± 0.93,130 ± 15,116 ± 4.2
CN(Cc1ccc(C(C)(C)C)cc1)Cc1cccc2ccccc12.Cl [Butenafine HCl],104 ± 1.5,99.2,117 ± 19,104,72.7 ± 4.7,151,81.4 ± 2.7,56.2 ± 12,142 ± 3.3
COC1=CC=C(/C(C2=CC=C(OC)C=C2)=C(Cl)/C3=CC=C(OC)C=C3)C=C1 [Chlorotrianisene],85.2 ± 4.9,125,86.2 ± 23,101,76.3 ± 15,95.5,89.8 ± 13,95 ± 1.6,96.58 ± 0.32
"Cc1c(C(=O)Nc2ccc(N3CC(C)OC(C)C3)nc2)cccc1-c1ccc(OC(F)(F)F)cc1 (stereo not given) [LDE225 (NVP-LDE225,Erismodegib)]",98.3 ± 17,119,66.8 ± 2.4,80.7,69.7 ± 4.5,94.8,80.8 ± 1.8,97.5 ± 14,86.1 ± 7.6
CN(C)CCC=C1c2ccccc2Sc2ccc(Cl)cc21 [Chlorprothixene],85.8 ± 14,87.1,71.9 ± 13,93.9,105 ± 2.6,83.8,54.4 ± 2.5,49.9 ± 20,124 ± 13
CN1CCCC1c1cccnc1.O=C(O)C(O)C(O)C(=O)O.O=C(O)C(O)C(O)C(=O)O (stereo not given) [Nicotine Difartrate],115 ± 7.3,107,126 ± 40,114,99.2 ± 3.9,98.7,100 ± 12,99.6 ± 9.8,121 ± 2.7
CCC(C(C)O)n1ncn(-c2ccc(N3CCN(c4ccc(OCC5COC(Cn6cncn6)(c6ccc(F)cc6F)C5)cc4)CC3)cc2)c1=O (stereo not given) [Posaconazole],123 ± 2.6,78,59.1 ± 18,64.1,79.9 ± 3.4,94.5,74.8 ± 6.6,86.8 ± 13,105 ± 18
CCNC1CC(C)S(=O)(=O)c2sc(S(N)(=O)=O)cc21.Cl (stereo not given) [Dorzolamide HCl],100 ± 4.5,111,96.8 ± 21,130,121 ± 5.2,98.2,71.8 ± 5.1,105 ± 8.4,89.3 ± 6.7
NCCCCC(NC(CCc1ccccc1)C(=O)O)C(=O)N1CCCC1C(=O)O.O.O (stereo not given) [Lisinopril dihydrate],98.2 ± 20,137,106 ± 19,113,113 ± 3.5,130,105 ± 0.53,94 ± 22,150 ± 8.1
CC(C)(C)NCC(O)COc1cccc2c1CCC(O)=N2.Cl (stereo not given) [Carteolol HCl],96.4 ± 13,144,97.3 ± 14,110,123 ± 1.9,115,114 ± 3.5,87.3 ± 17,116.5 ± 0.86
CCOC(=O)C1=CC(OC(CC)CC)C(NC(C)=O)C(N)C1 (stereo not given) [Oseltamivir],111 ± 11,124,96.2 ± 20,97.4,99.2 ± 7.4,91,96.03 ± 0.49,91.98 ± 0.9,126 ± 6.9
O=C(NCCO[N+](=O)[O-])c1cccnc1 [Nicorandil],81.9 ± 59,135,93.1 ± 9.9,89.3,151 ± 28,113,82.6 ± 8.1,120 ± 9.5,127 ± 5.8
CC(C)(C(=O)O)c1ccc(C(O)CCCN2CCC(C(O)(c3ccccc3)c3ccccc3)CC2)cc1.Cl (stereo not given) [Fexofenadine HCl],127 ± 32,129,115 ± 1.6,96.4,131 ± 6.2,120,87.7 ± 9.4,84.5 ± 14,108 ± 14
CCCC(C(=O)OCCN(CC)CC)(c1ccccc1)c1ccccc1.Cl [SKF 525A (hydrochloride)],103 ± 33,123,93.8 ± 1.2,66.3,103 ± 28,130,61.5 ± 5.9,99.1 ± 11,119.8 ± 0.2
Cc1cn(-c2cc(/N=C(\O)c3ccc(C)c(Nc4nccc(-c5cnccn5)n4)c3)cc(C(F)(F)F)c2)cn1 [Radotinib(IY-5511)],89.5 ± 3.2,142,92.6 ± 13,92.9,80.9 ± 9.7,107,102 ± 10,100 ± 12,104 ± 27
CC(=CC(=O)OCCCCCCCCC(=O)O)CC1OCC(CC2OC2C(C)C(C)O)C(O)C1O (stereo not given) [Mupirocin],97.5 ± 17,129,86.5 ± 23,90.6,89.6 ± 9.9,101,84.2 ± 3.4,81.9 ± 12,113.3 ± 0.3
NCCC(O)C(=O)NC1CC(N)C(OC2OC(CN)C(O)C(O)C2O)C(O)C1OC1OC(CO)C(O)C(N)C1O (stereo not given) [Amikacin],93.2 ± 16,144,105 ± 22,95.3,106 ± 16,114,103 ± 11,86.1 ± 8.6,117 ± 2.6
CNCC(O)c1ccc(O)c(O)c1.Cl (stereo not given) [Epinephrine HCl],102 ± 3.8,112,91.6 ± 15,76.6,118 ± 17,119,118 ± 11,142 ± 3.3,100 ± 1.1
